Data as given in PubChem BioAssay.
Unmarked numbers belong to inactive results. The source made the active and inactive calls. Unless noted, how the calls were made is not given here.

Assay: Pseudomonas biofilm growth suppression – PAO1 strain, BacTiter-Glo luminescence, LB-PBS, primary screen (AID 1144)
Conditions: P. aeruginosa PAO1 biofilm, 12 h, higher = more signal

| Compound | z-score |
| --- | --- |
| CC(C)(C)OC(=O)CC[C@]1(C(=O)N2CCCCC2)N=C(c2ccc(OCCCO)cc2)O[C@H]1c1ccccc1 | 0.418 |
| N#Cc1ccc(NN2C(C(O)CCc3ccccc3)C=CC3C(=O)N(c4ccccc4)C(=O)C32)cc1 (stereo not drawn) | -1.07 |
| Cc1ccc(S[C@]2(C(=O)NC3CC3)CC(=O)N(Cc3cc(C(F)(F)F)cc(C(F)(F)F)c3)[C@@H]2c2ccc(CO)cc2)cc1 | -1.59 |
| C#CCCCON=C1C[C@@H](O)[C@@H](O)[C@@H]2[C@@H]3C(=O)N(Cc4ccc5c(c4)OCO5)C(=O)[C@@H]3CC[C@@H]12 | 1.86 |
| Cc1ccc(S(=O)(=O)N2[C@@H](c3ccccc3)C(C(=O)O)=CC[C@H]2c2ccccc2)cc1 | 0.0815 |

Assay: basal CRE-LacZ reporter activity in PC12 – cell-based, unstimulated, primary screen (AID 1145)
Conditions: no forskolin, luminescence, 4.5 h, higher = more signal, called active from +8 up or from −8 down

| Compound | z-score |
| --- | --- |
| COc1cc(CO)cc(I)c1O[C@H]1C=C(C(=O)NCCO)C[C@@H](N(CC2CCCCC2)C(=O)c2cc3ccccc3oc2=O)[C@@H]1O | 1.13 |
| C=C(CCCC)/C(=C/C[C@@H](OC(=O)c1ccncc1)c1cccc(OCCO)c1)c1cc(C(=O)OC)ccc1OC | 13.4 (active) |
| C=CCC(OC(C)=O)[C@@H]1[C@@H](N(Cc2ccc(-c3ccccc3)cc2)C(=O)c2ccc(-c3ccccc3)cc2)c2cc(OCCCO)ccc2N1C(=O)Cc1ccc(OC)cc1 (stereo partly drawn) | -0.0247 |
| CC(=O)NCCCC[C@@H]1NC(=O)[C@H]2C[C@@H](C(=O)NCCCCCCN(C)C)[C@@H](c3ccc(O)cc3)N2C1=O | 0.281 |
| Cc1ccc(S[C@]2(C(=O)NC(C)C)CC(=O)N(C3Cc4ccccc4C3)[C@@H]2c2ccc(CO)cc2)cc1 | -0.231 |
| Cc1ccc(N2C(=O)c3ccccc3[C@](C)(C(=O)NCC(C)C)[C@@H]2c2ccc(CO)cc2)nc1 | -0.0888 |
| [N-]=[N+]=NCc1ccccc1C[C@]1(C(=O)N2CCCCC2)N=C(c2ccc(OCCCO)cc2)O[C@H]1c1ccccc1CN=[N+]=[N-] | 1.88 |
| C=C(CCCC)/C(=C/C[C@H](OC(=O)c1ccncc1)c1cccc(OCCO)c1)c1cc(C(=O)OC)ccc1OC | 6.81 |
| O=C(CS)NCCCCCCNC(=O)[C@@H]1C[C@@H]2C(=O)N[C@@H](Cc3ccccc3)C(=O)N2[C@@H]1c1ccc(O)cc1 | -0.537 |
| C=C(CCCC)C(=O)CC[C@@H](OC(=O)c1cccnc1)c1cccc(OCCO)c1 | 17.7 (active) |
| COc1ccc([C@H]2C[C@H]3C(Br)=C[C@]2(OC)C(=O)[C@]32CO2)cc1 | 0.586 |
| C=C(C(=O)CC[C@H](OC(=O)c1ccccc1-c1ccccc1C(=O)O)c1ccc(CO)o1)C(C)C | 0.406 |
| C#CCCCON=C1C[C@@H](O)[C@@H](O)[C@@H]2[C@@H]3C(=O)N(Cc4ccc5c(c4)OCO5)C(=O)[C@@H]3CC[C@H]12 | -0.657 |
| COC(=O)c1ccc(C#CC(NP(=O)(c2ccccc2)c2ccccc2)c2ccccc2)cc1 (stereo not drawn) | -0.372 |
| CCOC(=O)C1=CC[C@@H](c2ccc(-c3ccc(OCc4ccccc4)cc3)c(OC)c2)N(S(=O)(=O)c2ccc(C)cc2)[C@H]1c1ccccc1 | -0.489 |
| CC(c1ccccc1)C(O)C1C=CC2C(=O)N(C)C(=O)C2N1N(c1ccccc1)c1ccccc1 (stereo not drawn) | 0.443 |
| C=C[C@H](OC)[C@@H](OC(=O)Nc1ccc(SC)cc1)c1ccc(O)c(F)c1 | 5.83 |
| C=C(CCCC)C(=O)CC[C@@H](OC(C)=O)c1ccccc1OCCO | 9.35 (active) |
| CC(=O)NCCCC[C@@H]1NC(=O)[C@H]2C[C@@H](C(=O)NCCCCCCN(C)C)[C@@H](c3cccc(OCCO)c3)N2C1=O | 0.0084 |
| CCCC=C(CCC)[C@@H](NS(=O)(=O)c1cccc(C(F)(F)F)c1)c1ccc(C(=O)OC)cc1 | -0.182 |
| O=C(NCc1ccccc1)[C@@]1(Cc2ccccc2)COC(c2ccc(OCCCO)cc2)=N1 | -0.0157 |
| [N-]=[N+]=NCc1ccccc1[C@H]1OC(c2ccc(OCCCO)cc2)=N[C@@]1(Cc1ccccc1N=[N+]=[N-])C(=O)NCc1ccccc1 | 1.74 |
| NC(=O)NCC#Cc1ccc2c(c1)[C@]1(C(=O)N2)[C@H](C(=O)N2CCCCCCC2)[C@H]2C(=O)O[C@H](c3ccccc3)[C@H](c3ccccc3)N2[C@@H]1c1ccccc1OCCO | -0.348 |
